In PubChem BioAssay (Tox21):
Records with an inconclusive call do not appear. Calls of active or inactive are those of the source. Unless noted, calls follow the shape of the dose curve; as a rule, active = well fitted curve in the direction sought with a large enough effect in the repeat runs; inconclusive = weak or mixed curves; inactive = no such curve, though single readings can be large; an effect the other way counts as inactive or inconclusive.

Key:
[1] = qHTS assay to identify small molecule agonists of the peroxisome proliferator-activated receptor delta (PPARd) signaling pathway - cell viability counter screen (AID 743211); also: nearly all actives have a fitted effect of over 55% in size
Procedure, shortened: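 Tox21 library compounds, delivered in DMSO, were incubated 17 h with PPARd-bla HEK293H cells; cytotoxicity was taken from CellTiter-Glo luminescence read 30 min after reagent addition.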

[2] = molecular target: Peroxisome proliferator-activated receptor delta (Homo sapiens) (UniProt Q03181); experiment: qHTS assay to identify small molecule agonists of the peroxisome proliferator-activated receptor delta (PPARd) signaling pathway (AID 743212; calls by dose curve; also: potency is read from the fitted curve at half-maximal effect)
Peroxisome proliferator-activated receptor delta (Homo sapiens), sequence (Q03181 whole entry, looked up): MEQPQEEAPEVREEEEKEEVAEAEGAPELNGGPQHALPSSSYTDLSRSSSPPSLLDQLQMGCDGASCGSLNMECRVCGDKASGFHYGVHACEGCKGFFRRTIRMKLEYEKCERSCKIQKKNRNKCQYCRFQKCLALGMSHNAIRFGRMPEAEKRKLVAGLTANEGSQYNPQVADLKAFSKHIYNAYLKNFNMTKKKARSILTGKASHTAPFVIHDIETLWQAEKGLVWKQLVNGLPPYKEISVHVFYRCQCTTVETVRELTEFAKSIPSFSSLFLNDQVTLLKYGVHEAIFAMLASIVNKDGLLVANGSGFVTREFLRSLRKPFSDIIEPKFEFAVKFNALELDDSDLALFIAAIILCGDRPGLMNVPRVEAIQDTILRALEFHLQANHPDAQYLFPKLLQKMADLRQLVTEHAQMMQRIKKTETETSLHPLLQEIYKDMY
Procedure, shortened: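 HEK293H UAS-bla reporter cells, human PPARd system; compounds delivered in DMSO after 5 h plating, then at 37 C. Beta-lactamase FRET read, 2 h RT substrate step.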

[3] = qHTS assay to identify small molecule antagonists of the peroxisome proliferator-activated receptor delta (PPARd) signaling pathway - cell viability counter screen (AID 743213); also: nearly all actives have a fitted effect of over 50% in size
Procedure, shortened: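 HEK293H cells with the PPARd UAS-bla reporter, co-treated 17 h at 37 C with compounds and L165041 (300 nM final), were lysed with CellTiter-Glo. Luminescence indicated viable cell content.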

[4] = molecular target: Peroxisome proliferator-activated receptor delta (Homo sapiens) (UniProt Q03181); experiment: qHTS assay to identify small molecule antagonists of the peroxisome proliferator-activated receptor delta (PPARd) signaling pathway (AID 743215; active = well fitted inhibition curve with a large enough effect in the signal ratio in the repeat runs, not every such curve was filed as active; the % refers to the signal ratio;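 also: cells stimulated with agonist L165041 at 300 nM final during compound exposure; series mostly up to about 62 µM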)
Procedure, shortened: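 Inhibition of L165041-driven (300 nM final) PPARd signaling is scored in HEK293H UAS-bla cells. Exposure lasts 17 h at 37 C; beta-lactamase activity is then read by FRET substrate fluorescence after 2 h at room temperature.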

[5] = molecular target: Bile acid receptor (Homo sapiens) (UniProt Q96RI1); experiment: qHTS assay to identify small molecule antagonists of the farnesoid-X-receptor (FXR) signaling pathway (AID 743217; active = well fitted inhibition curve with a large enough effect in the signal ratio in the repeat runs, not every such curve was filed as active; the % refers to the signal ratio)
Bile acid receptor (Homo sapiens), sequence (Q96RI1 whole entry, looked up): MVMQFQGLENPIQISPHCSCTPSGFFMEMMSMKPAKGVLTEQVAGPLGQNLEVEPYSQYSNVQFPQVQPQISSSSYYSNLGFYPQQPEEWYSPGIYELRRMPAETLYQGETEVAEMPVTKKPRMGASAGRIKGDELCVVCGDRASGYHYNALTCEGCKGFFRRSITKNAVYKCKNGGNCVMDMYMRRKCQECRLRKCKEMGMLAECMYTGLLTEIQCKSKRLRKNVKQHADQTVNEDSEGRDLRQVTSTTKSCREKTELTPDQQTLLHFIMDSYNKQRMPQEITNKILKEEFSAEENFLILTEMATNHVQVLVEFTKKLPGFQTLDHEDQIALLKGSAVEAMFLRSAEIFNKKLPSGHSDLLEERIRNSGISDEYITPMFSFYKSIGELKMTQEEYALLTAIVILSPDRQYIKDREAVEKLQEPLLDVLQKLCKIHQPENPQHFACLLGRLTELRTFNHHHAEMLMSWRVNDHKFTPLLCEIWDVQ
Procedure, shortened: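 Antagonist mode against 50 uM (final) chenodeoxycholic acid stimulation in FXR-bla HEK 293T cells, 16 h at 37 °C. Inhibition detected as reduced beta-lactamase activity via LiveBLAzer B/G FRET fluorescence after 2 h at room temperature.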

[6] = qHTS assay to identify small molecule agonists of the farnesoid-X-receptor (FXR) signaling pathway - cell viability counter screen (AID 743218); also: nearly all actives have a fitted effect of over 45% in size
Procedure, shortened: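 Cytotoxicity counter-screen run in parallel, same wells: FXR-UAS-bla HEK 293T cells dosed 16 h at 37 C, viability read by CellTiter-Glo luminescence after 30 min at room temperature.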

[7] = molecular target: Bile acid receptor (Homo sapiens) (UniProt Q96RI1); experiment: qHTS assay to identify small molecule agonists of the farnesoid-X-receptor (FXR) signaling pathway (AID 743220; active = well fitted activation curve with a large enough effect in the signal ratio in the repeat runs, not every such curve was filed as active; the % refers to the signal ratio)
Procedure, shortened: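 Beta-lactamase reporter under UAS control in GeneBLAzer FXR HEK 293T cells (5000/well) measured with LiveBLAzer FRET substrate after 2 h at room temperature. Compound exposure lasted 16 h at 37C.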

[8] = qHTS assay to identify small molecule antagonists of the farnesoid-X-receptor (FXR) signaling pathway - cell viability counter screen (AID 743221; active = well fitted cell-killing curve with a large enough effect in the repeat runs, not every such curve was filed as active; also: nearly all actives have a fitted effect of over 50% in size)
Procedure, shortened: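 Cytotoxicity is taken from ATP luminescence (CellTiter-Glo, 30 min, room temperature) in FXR-bla HEK 293T cells previously incubated 16 h at 37 C with compound and chenodeoxycholic acid at 50 uM final.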

[9] = molecular target: Vitamin D3 receptor (Homo sapiens) (UniProt P11473); experiment: qHTS assay to identify small molecule antagonists of the vitamin D receptor (VDR) signaling pathway (AID 743223; active = well fitted inhibition curve with a large enough effect in the signal ratio in the repeat runs, not every such curve was filed as active; the % refers to the signal ratio)
Vitamin D3 receptor (Homo sapiens), sequence (P11473 whole entry, looked up): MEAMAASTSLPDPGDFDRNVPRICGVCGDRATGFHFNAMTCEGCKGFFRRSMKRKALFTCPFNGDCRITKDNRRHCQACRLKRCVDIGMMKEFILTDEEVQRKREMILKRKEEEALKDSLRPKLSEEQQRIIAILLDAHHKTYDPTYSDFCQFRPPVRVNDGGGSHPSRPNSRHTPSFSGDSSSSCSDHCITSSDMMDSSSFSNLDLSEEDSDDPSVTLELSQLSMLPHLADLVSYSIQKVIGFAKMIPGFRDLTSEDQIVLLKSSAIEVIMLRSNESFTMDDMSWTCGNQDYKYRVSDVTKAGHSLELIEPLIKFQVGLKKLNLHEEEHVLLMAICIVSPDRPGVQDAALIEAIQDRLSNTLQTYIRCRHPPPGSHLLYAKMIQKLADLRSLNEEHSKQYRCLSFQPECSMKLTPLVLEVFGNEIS
Procedure, shortened: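 Quantitative HTS in VDR-bla reporter cells stimulated with 1alpha,25-dihydroxyvitamin D3, 3 nM final. Compound exposure 16 h, 37C, 5% CO2. Read-out: beta-lactamase FRET substrate fluorescence, 2 h RT.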

[10] = molecular target: Vitamin D3 receptor (Homo sapiens) (UniProt P11473); experiment: qHTS assay to identify small molecule agonists of the vitamin D receptor (VDR) signaling pathway (AID 743222; calls by dose curve)
Procedure, shortened: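 Quantitative HTS agonist-mode screen: compounds in DMSO were pin-transferred onto VDR-bla cells and incubated 16 h at 37C, 5% CO2. Reporter activity was detected with LiveBLAzer B/G FRET substrate after 2 h at room temperature.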
% is scaled to controls: 0 for no effect and ±100 for the full control effect.

O=C1C(O)=C(O)C(=O)C(O)=C1O
inactive: Potency [1] | Potency [2] | Potency [3] | Potency [4] | Potency [5] | Potency [6] | Potency [7] | Potency [8] | outcome [9]

O=C(Cl)c1cc(C(=O)Cl)cc(C(=O)Cl)c1
inactive: Potency [1] | Potency [2] | Potency [3] | Potency [4] | Potency [6] | Potency [7] | Potency [8]

OC(C#CCN1CCCC1)(c1ccccc1)c1ccccc1
inactive: Potency [1] | Potency [2] | Potency [3] | Potency [4] | Potency [5] | Potency [8] | Potency [10]

CCCCC
inactive: Potency [1] | Potency [2] | Potency [3] | Potency [4] | Potency [6] | Potency [7] | Potency [8] | Potency [10] | outcome [9]

CCOC(=O)c1cccnc1
inactive: Potency [1] | Potency [2] | Potency [3] | Potency [4] | Potency [6] | Potency [8]

C[C@@H](c1ncncc1F)C(O)(Cn1cncn1)c1ccc(F)cc1F (stereo not given in full)
inactive: Potency [1] | Potency [2] | Potency [3] | Potency [4] | Potency [5] | Potency [6] | Potency [8]

CC(=O)c1cccc([N+](=O)[O-])c1
inactive: Potency [1] | Potency [2] | Potency [3] | Potency [4] | Potency [6] | Potency [7] | Potency [8] | Potency [10] | outcome [9]

O=C(O)C(S)C(S)C(=O)O (stereo not given)
inactive: Potency [1] | Potency [2] | Potency [3] | Potency [4] | Potency [6] | Potency [7] | Potency [8] | Potency [10] | outcome [9]

O=C(O)CNCC(=O)O
inactive: activity change, negative = cytotoxicity [1] -8.65% [at 5.95 µM] | activation [2] 11.6% [at 5.95 µM] | viability change, negative = cytotoxic [3] -5.77% [at 6.26 µM] | ratio activity, negative = inhibition [4] -0.396% [at 6.26 µM] | activity change, negative = inhibition [5] -18.1% [at 5.95 µM] | viability change, negative = cytotoxic [6] -1.74% [at 5.95 µM] | activation [7] 1.91% [at 5.95 µM] | activity change, negative = cytotoxicity [8] -4.51% [at 5.95 µM] | activation [10] 4.1% [at 6.01 µM]

CCNc1cc(O)ccc1C
inactive: Potency [1] | Potency [2] | Potency [3] | Potency [4] | Potency [5] | Potency [6] | Potency [7] | Potency [8]

COC(C)OC
inactive: Potency [1] | Potency [2] | Potency [3] | Potency [4] | Potency [6] | Potency [8] | Potency [10]

CCO[C@H](Cc1ccc(OCCc2ccc(OS(C)(=O)=O)cc2)cc1)C(=O)O
inactive: Potency [1] | Potency [3] | Potency [4] | Potency [6] | Potency [8] | Potency [10]
active: Potency [2] 11.9 µM

CC(C)(C)OCC1CO1 (stereo not given)
inactive: Potency [1] | Potency [2] | Potency [3] | Potency [4] | Potency [6] | Potency [8] | outcome [9]

CC[N+]1(CC)CCC(=C(c2ccccc2)c2ccccc2)C1C (stereo not given)
inactive: Potency [1] | Potency [2] | Potency [3] | Potency [4] | Potency [6] | Potency [8] | outcome [9]

CN1CCN(C(c2ccccc2)c2ccccc2)CC1
inactive: Potency [1] | Potency [2] | Potency [3] | Potency [4] | Potency [6] | Potency [8] | Potency [10]

O=C1OC(CN2CCOCC2)CN1/N=C/c1ccc([N+](=O)[O-])o1 (stereo not given)
inactive: Potency [1] | Potency [2] | Potency [3] | Potency [4] | Potency [6] | Potency [8] | Potency [10] | outcome [9]

CCOC(=O)C(=O)CCc1ccccc1
inactive: Potency [1] | Potency [2] | Potency [3] | Potency [4] | Potency [6] | Potency [8]

COc1cc2nc(N(C)CCCNC(=O)C3CCCO3)nc(N)c2cc1OC (stereo not given)
inactive: Potency [1] | Potency [2] | Potency [3] | Potency [4] | Potency [6] | Potency [8]

Brc1c2ccccc2c(Br)c2ccccc12
active: Potency [2] 1.98 µM
inactive: activity change, negative = cytotoxicity [1] 11.2% [at 5.95 µM] | viability change, negative = cytotoxic [3] -15% [at 6.26 µM] | ratio activity, negative = inhibition [4] -10.9% [at 6.26 µM] | activity change, negative = cytotoxicity [8] -3.74% [at 5.95 µM]

NC(N)=NCCC[C@H](N)C(=O)O
inactive: activity change, negative = cytotoxicity [1] 1.87% [at 5.95 µM] | activation [2] 0.522% [at 5.95 µM] | viability change, negative = cytotoxic [3] 2.08% [at 6.26 µM] | ratio activity, negative = inhibition [4] -1.1% [at 6.26 µM] | viability change, negative = cytotoxic [6] -2.05% [at 5.95 µM] | activity change, negative = cytotoxicity [8] -8.21% [at 5.95 µM] | activation [10] 9.36% [at 6.01 µM] | activity change, negative = inhibition [9] 2.1% [at 6.95 µM]

CNC(=O)CN(CCN(CCN(CC(=O)[O-])CC(=O)NC)CC(=O)[O-])CC(=O)[O-].O.[Gd+3]
inactive: Potency [1] | Potency [2] | Potency [3] | Potency [4] | Potency [6] | Potency [8] | Potency [10]

Nc1ccc(S(=O)(=O)Nc2ccccc2)cc1
inactive: Potency [1] | Potency [2] | Potency [3] | Potency [4] | Potency [6] | Potency [8]

Cc1oc(-c2ccccc2)nc1CCOc1cccc2c1ccn2CCC(=O)O
active: Potency [2] 8.71 µM
inactive: Potency [1] | Potency [3] | Potency [4] | Potency [8] | Potency [10]

CC(CSC(=O)c1ccccc1)C(=O)N1C[C@@H](Sc2ccccc2)C[C@H]1C(=O)O (stereo not given in full)
inactive: Potency [1] | Potency [2] | Potency [3] | Potency [4] | Potency [6] | Potency [8]

O=[N+]([O-])c1ccc2[nH]ncc2c1
inactive: Potency [1] | Potency [2] | Potency [3] | Potency [4] | Potency [6] | Potency [8]

COC(C)(C)CCO
inactive: Potency [1] | Potency [2] | Potency [3] | Potency [4] | Potency [6] | Potency [8] | Potency [10]

C[Si](C)(CCCN)O[Si](C)(C)CCCN
inactive: Potency [1] | Potency [2] | Potency [3] | Potency [4] | Potency [8] | outcome [9]

CCOc1ccc(N)c([N+](=O)[O-])c1
inactive: Potency [1] | Potency [2] | Potency [3] | Potency [4] | Potency [6] | Potency [8] | Potency [10] | outcome [9]
